Sampled rows, rich in hits. Any-hit rate of the full collection: about 1.7%.
LYP act – LYP phosphatase activators, primary screen, biochemical, DiFMUP fluorescence, 2 µM | Tyrosine-protein phosphatase non-receptor type 22 (Homo sapiens), Q9Y2R2 | recombinant LYP; 0 = plate median, 100 = signal doubled | activation, % at 2 µM | 96,000 tested, 0.11% active;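 active = activation at 2 µM above a set limit, the mean plus 5 SD, cut at about 37% in these data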
PTPN22 inh 2 – PTPN22 phosphatase inhibitors, primary screen, biochemical, DiFMUP fluorescence, 2 µM. inhibition, % at 2 µM. recombinant LYP catalytic domain. Tyrosine-protein phosphatase non-receptor type 22 (Homo sapiens), Q9Y2R2. 96,000 tested, 0.21% active. AID 640, 2007;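 active = inhibition at 2 µM at or above a set limit, the screen mean plus 3 SD, cut at about 24% in these data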
PLK1 PBD inh – Plk1 polo box domain binding inhibitors, primary screen, biochemical, fluorescence polarization. inhibition, %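 (tested at about 20 µM)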. Plk1 PBD phosphopeptide binding. AID 693, 2007. 97,000 tested, 0.13% active. Serine/threonine-protein kinase PLK1 (Homo sapiens), P53350; in the data active = inhibition above about 34%, passing the limit was not always enough
EphB4 antag – EphB4-ephrin-B2 interaction antagonists, primary screen, biochemical, TNYL-RAW peptide probe, fluorescence polarization; EphB4 LBD / TNYL-RAW-Alexa532 peptide; inhibition, % at 7 µM; 97,000 tested, 0.15% active;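 active = inhibition above the screen-wide mean inhibition plus 3 SD, cut at about 15% in these data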
FAK blocker – FAK kinase inhibitors, primary screen, biochemical | AID 727, 2007 | inhibition, %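 (tested at 7 µM)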 | 97,000 tested, 0.84% active | biochemical FAK kinase activity assay | Focal adhesion kinase 1 (Homo sapiens), Q05397; in the data active = inhibition above about 19%
PLK1 inh – human PLK1 kinase inhibitors, primary screen, biochemical, TR-FRET; Serine/threonine-protein kinase PLK1 (Homo sapiens), P53350; recombinant PLK1 kinase, TR-FRET peptide phosphorylation; inhibition, % at 10 µM; 97,000 tested, 0.53% active; AID 619, 2007;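 active = inhibition of 50% or more in the single-concentration screen; inactive = inhibition below 50%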
Large screens that a line does not name were inactive; [ ] = dose if it differs, or a comment.

CC1(C)NC(=O)N(CC(=O)O)C1=O	none
CCCN(CCC)C(=O)Cn1ccc(=N)c2ccccc21	none
O=C(Nc1cnc2ccccc2c1)C1COc2ccccc2O1 (centres undefined)	PTPN22 inh 2 28.2
O=C1C2C(C(=O)N1CCc1ccccc1)C1C=CC2C12CC2 (centres undefined)	PTPN22 inh 2 45.0
Cc1cccc(N(C(=O)c2ccc(Cl)cc2)C2CS(=O)(=O)CC2OC(=O)c2ccc(Cl)cc2)c1 (centres undefined)	PTPN22 inh 2 24.9
COc1cccc(C(=O)CSc2nnnn2C2CCCCC2)c1	none
O=C(c1ccc(CS(=O)(=O)c2ccc(Br)cc2)o1)N1CCCC1	PLK1 inh 69.2 (no result: LYP act, PTPN22 inh 2)
CCCc1[nH]nc2c1C(c1ccc(OC)c(Cn3nnc4ccccc43)c1)C(C#N)=C(N)O2 (centres undefined)	EphB4 antag 16.6
Cc1nc2ccc(Br)cn2c(=O)c1Cl	none
COc1ccc2cc(CN(CC3COCCO3)S(=O)(=O)c3ccc(Cl)cc3)c(=O)[nH]c2c1 (centres undefined)	none
O=[N+]([O-])/C=C/c1cn(Cc2ccc(F)cc2)c2ccccc12	EphB4 antag 15.6
Cc1ccc(SC(C)C(=O)NCc2cccnc2)cc1 (centres undefined)	none
COc1cccc2cc(-c3cn4ccc(C)cc4n3)c(=O)oc12	FAK blocker 18.9
Cc1nc2c(c(=O)n1CCC1=CCCCC1)c1nc3ccccc3nc1n2/N=C/c1ccccc1	PTPN22 inh 2 38.7
COCCn1c(CN2CC(C)CC(C)C2)nc2c1c(=O)n(C)c(=O)n2C (centres undefined)	PLK1 inh 67.7 (no result: LYP act, PTPN22 inh 2)
O=C(Nc1ccccc1C(=O)N1CCOCC1)c1ccco1	none
Nc1nc(N2CCN(C(=O)c3ccco3)CC2)nc2ccccc12	none
COc1ccc(OC)c(-n2c(SC)nnc2-c2c[nH]c3ccccc23)c1	PLK1 inh 67.5 (no result: LYP act, PTPN22 inh 2)
COc1nnc(-c2ccc(N3CCCCC3)c(NC(=O)C3CCCCC3)c2)c2ccccc12	none
Cc1cc(NC(=O)CSc2nc3ccc(Cl)cc3[nH]2)no1	PLK1 inh 50.3
O=C(NCC1CCCO1)C1CCN(C(=O)c2ccc(Br)cc2)CC1 (centres undefined)	none
CCOc1ccc(N(CC(=O)NCc2ccc(F)cc2)S(=O)(=O)c2c(C)noc2C)cc1	PLK1 inh 67.1 (no result: LYP act, PTPN22 inh 2)
CCn1c(SCC(=O)Nc2cc3oc4ccccc4c3cc2OC)nnc1-c1cccs1	none
CCOC(=O)C(CC)(CC)C(=O)/C=C/c1cccc(Br)c1	none
O=[N+]([O-])c1ccc(N2CCN(S(=O)(=O)c3ccc(Cl)cc3)CC2)cc1NCc1cccnc1	PTPN22 inh 2 24.3
CC(=O)N1CCc2[nH]c3ccccc3c2C1	none
CC(C)c1ccc(CN2CC(C(=O)O)CC2=O)cc1 (centres undefined)	none
COc1ccc(OC)c(-n2c(SCC(N)=O)nnc2-c2c[nH]c3ccccc23)c1	PLK1 inh 69.6 (no result: LYP act, PTPN22 inh 2)
COc1ccc(OC)c(-n2c(SCC(=O)Nc3cc(C)on3)nnc2-c2c[nH]c3ccccc23)c1	PLK1 inh 68.4 (no result: LYP act, PTPN22 inh 2)
CC1=NN(/C(=N\c2nnc(C)s2)Nc2ccc(C)cc2)[C@H](c2ccc(C)cc2)S1	FAK blocker 21.4
COC(=O)c1ccc(C(=O)OC)c(NC(=O)CSc2cccc[n+]2[O-])c1	none
O=C(CCC(=O)OC(C(=O)c1ccccc1)c1ccccc1)Nc1ccccc1 (centres undefined)	PTPN22 inh 2 24.5
COc1ccc(-c2c3c(nc4sc(C(=O)Nc5cc(C)on5)c(N)c24)CCC3)cc1	none
Clc1cccc(/C=N/Nc2ncnc3ccccc23)c1	EphB4 antag 84.6[fluorescence artefact?]
CN1CCCc2cc(C=O)ccc21	none
O=C1C2C3C=CC(C3)C2C(=O)N1CCc1ccccc1 (centres undefined)	none
CCCn1c(NC(=O)C2COc3ccccc3O2)nc2ccccc21 (centres undefined)	EphB4 antag 17.5
CC1CCN(c2cc(N3CCC(C)CC3)c([N+](=O)[O-])cc2/C=C(\C#N)c2nn(-c3ccccc3)c(N)c2C#N)CC1	PLK1 inh 55.4
Cc1cc2c(cc1C)N(C(=O)CSC1=NCCS1)C(C)(C)c1ssc(=S)c1-2	PTPN22 inh 2 27.3
COc1ccccc1S(=O)Cc1ccc(C(=O)NCCc2ccc(Cl)cc2)o1 (centres undefined)	PLK1 inh 59.9 (no result: LYP act, PTPN22 inh 2)
Nc1cc(N)nc(SCC(=O)Nc2ccccc2)n1	none
COc1ccc(C(=O)NCc2ccccc2OC)cc1	none
Cc1nc2ncnn2c(N2CCN(c3cccc(C(F)(F)F)c3)CC2)c1C	none
O=C(Nc1ccccc1C(=O)N1CCOCC1)c1ccncc1	EphB4 antag 15.5
Cc1cc(N2C(=O)C3CC=CCC3C2=O)no1 (centres undefined)	none
Cc1nnc(NC(=O)c2ccccc2Br)s1	none
C=CCOc1c(Br)cc(CNn2nnnc2N)cc1OC	none
COC(=O)c1nn(-c2ccccc2)c(Sc2ccc(Cl)cc2)c1/C=N/O	none
COc1cccc(-n2c(SCC(N)=O)nnc2-c2c[nH]c3ccccc23)c1	PLK1 inh 67.8 (no result: LYP act, PTPN22 inh 2)
CCOc1ccc(-c2nnn(CC#N)n2)cc1OC	none
Cc1cc(C)n2nc(SCc3cc(=O)oc4cc(O)ccc34)nc2n1	PTPN22 inh 2 28.9
Cc1nc2cc(NC(=O)COc3ccc(C#N)cc3)ccc2n1-c1ccccc1	none
Cc1sc2nc(NCCO)[nH]c(=O)c2c1C	PLK1 inh 63.6
CSc1nnc(COc2ccc(C)cc2)n1N	FAK blocker 36.7
O=C(OCC(=O)N1CCCC1)c1cccs1	none
CCSc1nnc2c(n1)OC(c1ccc(C(=O)O)cc1)N(C(C)=O)c1ccccc1-2 (centres undefined)	PLK1 inh 64.9 (no result: LYP act, PTPN22 inh 2)
CC1C/C(=N\NC(=S)NC(C)C)CC(C)(C)C1 (centres undefined)	none
Clc1cccc(Nc2c3c(nc4ncnn24)CCC3)c1	PLK1 inh 54.2

Source: PubChem BioAssay
